Sampled rows, rich in hits. Any-hit rate of the full collection: about 4%.
UGM FP inh – M. tuberculosis UGM enzyme inhibitors, primary screen, biochemical, fluorescence polarization, single point; UDP-galactopyranose mutase (Mycobacterium tuberculosis (strain ATCC 25618 / H37Rv)), …; purified UGM, fluorescence polarization probe displacement; inhibition, % at 10 µM; 320,000 tested, 0.06% active; AID 504406, 2011; in the data active means inhibition above about 10%, passing the limit was not always enough; inconclusive means no clear call, values can overlap the other calls
GDH-TPI inh – GDH-TPI coupling enzyme inhibitors, primary screen, artefact control for M. tuberculosis FBA inhibitor project, biochemical, absorbance, full deck. 360,000 tested, 1.2% active. AID 588335, 2011. GDH-TPI coupled enzyme counterscreen, NADH absorbance. inhibition, % at 4.8 µM; in the data active means inhibition above about 30%;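 further: 0% = DMSO wells and 100% = wells lacking the enzyme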
FBA Mtb inh – Mtb FBA enzyme inhibitors, primary screen, biochemical, fluorescence, strain H37Rv | Fructose-bisphosphate aldolase (Mycobacterium tuberculosis (strain ATCC 25618 / H37Rv)), … | purified M. tuberculosis FBA, fluorescence read-out | inhibition, % at 1 µM | 360,000 tested, 2.3% active | AID 588726, 2011; in the data active means inhibition above about 27%;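 further: 0% = vehicle and 100% = reference inhibitor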
Rv3671c protease – Rv3671c serine protease inhibitors, primary screen, biochemical, fluorescence polarization, M. tuberculosis H37Rv | inhibition, % at 5.96 µM | 320,000 tested, 0.048% active | AID 2606, 2010; in the data active means inhibition above about 38%;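 further: extracellular domain of Rv3671c used as enzyme; 0% = enzyme with DMSO and 100% = no enzyme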
Mtb bLac sens – beta-lactam sensitization of Mtb H37Rv, H37Rv; AID 434955, 2010; M. tuberculosis H37Rv growth with meropenem, percent inhibition; 330,000 tested, 0.27% active; inhibition, % at 25 µM; call rule not given here;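 further: growth measured after seven days incubation then overnight dye step; 0% = bacteria only wells and 100% = bacteria with antibiotic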
RecA intein inh – Mtb RecA intein splicing inhibitors, primary screen, biochemical, fluorescence, HTS | 290,000 tested, 0.75% active | cell-free RecA intein splicing | AID 2221, 2009 | inhibition, % (no concentration beside the values); in the data active means inhibition above about 30%; inconclusive means no clear call, values can overlap the other calls;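 further: 0% = vehicle wells and 100% = reference inhibitor control wells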
Target sequence (P9WHJ3 whole entry, looked up): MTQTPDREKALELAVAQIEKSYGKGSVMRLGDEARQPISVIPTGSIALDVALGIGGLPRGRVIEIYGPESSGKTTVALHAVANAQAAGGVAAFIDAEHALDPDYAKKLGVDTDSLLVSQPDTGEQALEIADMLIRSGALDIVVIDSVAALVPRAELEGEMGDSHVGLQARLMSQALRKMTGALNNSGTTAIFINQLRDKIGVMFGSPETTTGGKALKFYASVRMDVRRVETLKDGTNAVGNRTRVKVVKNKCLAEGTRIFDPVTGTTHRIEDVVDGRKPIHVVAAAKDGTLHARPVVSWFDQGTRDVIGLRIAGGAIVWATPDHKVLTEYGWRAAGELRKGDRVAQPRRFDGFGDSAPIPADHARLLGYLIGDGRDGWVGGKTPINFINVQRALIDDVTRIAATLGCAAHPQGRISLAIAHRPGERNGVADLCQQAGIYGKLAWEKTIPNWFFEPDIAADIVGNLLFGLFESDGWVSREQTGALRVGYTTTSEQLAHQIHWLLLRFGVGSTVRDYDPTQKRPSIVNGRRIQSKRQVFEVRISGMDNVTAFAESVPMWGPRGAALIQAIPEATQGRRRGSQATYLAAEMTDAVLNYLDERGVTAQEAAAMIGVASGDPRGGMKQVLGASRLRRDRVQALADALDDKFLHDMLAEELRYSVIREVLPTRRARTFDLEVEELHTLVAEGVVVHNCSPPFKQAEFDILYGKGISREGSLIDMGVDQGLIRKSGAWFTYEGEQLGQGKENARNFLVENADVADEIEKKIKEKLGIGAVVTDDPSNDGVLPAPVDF
An asterisk follows results filed as active; i = inactive; ? = inconclusive; nt = no result given; + = active, no number.

SMILES	UGM FP inh	GDH-TPI inh	FBA Mtb inh	Rv3671c protease	Mtb bLac sens	RecA intein inh
CN(C)/C=C/C(=O)c1nnn(C2CCCCC2)c1NC1CCCCC1	0	39*	-1	-7	2	-1
CCOC(=O)C1CCN(S(=O)(=O)c2cccc(-c3cn4cccnc4n3)c2)CC1	-1	8	+	6	-6	-5
COc1cc(/C=N/NC(=O)c2cc3ccccc3[nH]2)ccc1O	2	41*	-1	-4	-1	-1
NS(=O)(=O)c1ccc(CNC(=O)c2ccc3c(=O)n4c(nc3c2)CCC4)cc1	-1	-5	6	0	1	-1
Cc1cc2nc(-c3ccccc3O)[nH]c2cc1C	nt	15	157*	nt	nt	nt
Fc1ccc(C(CCNCc2ccccn2)c2ccc(Cl)cc2)cc1 (stereo unspecified)	0	15	1	7	94	5
O=C(Nc1cccc(Oc2ccccc2)c1)C1Cc2c(-c3ccccc3)ccnc2O1 (stereo unspecified)	nt	8	5	nt	nt	nt
CC(C)c1ccc(-c2c(NCCc3ccccc3)c(=O)c2=O)cc1	-2	9	2	-8	7	-1
Cc1ccc(-c2ccc(/C=N\n3cnnc3)o2)c(Br)c1	2	45*	5	0	10	-2
S=c1[nH]nc(-c2cc3c(s2)-c2ccccc2CC3)o1	-1	22	+	1	44	-97
Cc1cccc(C(=O)N=c2c(C#N)cc3c(=O)n4cccc(C)c4nc3n2Cc2ccco2)c1	2	8	168*	-11	-4	-2
Cc1c(CCC(=O)N2C[C@H]3C[C@@H](C2)c2cccc(=O)n2C3)c(=O)oc2c(C)c(O)ccc12	nt	8	191*	nt	nt	nt
CCOc1ccc(Cl)cc1-c1cc(C(=O)Nc2ccc(F)cc2)[nH]n1	nt	7	0	nt	nt	nt
COCCCNC(=O)c1c(N)n(/N=C/c2cccnc2)c2nc3ccccc3nc12	0	9	-6	-10	20	-9
Cn1c(Sc2ccc(Cl)cc2)c(C=O)c2ccccc21	1	9	2	-9	0	19
O=S(=O)(c1ccc(N2CCC(c3ccc(Cl)cc3)=N2)cc1)N(CCO)CCO	1	32*	+	8	-17	i
COc1c(O)ccc(/C=N\NC(=O)c2ccc3c(c2)OCO3)c1[N+](=O)[O-]	3	33*	-2	8	-5	0
Cc1cccn2c(=O)c3cc(C#N)c(=NC(=O)c4ccco4)n(Cc4ccco4)c3nc12	2	9	+	5	2	-93
CCCCc1cc(=O)oc2cc(C)cc(OCC(=O)O)c12	-1	23	152*	0	11	1
COc1ccc(-n2c(C)ccc2-c2ccccc2)cn1	58*	3	3	-7	-2	3
CNc1cncc(-c2ccc(O)cc2)n1	nt	23	131*	nt	nt	nt
CC(C)/C=N/Nc1nc2c(c(=O)n(C)c(=O)n2C)n1C	1	9	-1	8	6	1
CCCOc1ccc(C(=O)Nc2ccc3c(c2)OCCO3)cc1	0	10	2	-7	2	0
COc1ccccc1/C=N/NC(=O)c1ccc(NC(=O)c2cccc([N+](=O)[O-])c2)cc1	0	nt	nt	-5	5	0
Cc1c(C(=O)N(CCc2ccccc2)Cc2ccccc2)cccc1[N+](=O)[O-]	0	4	2	0	-2	12
SMILES	UGM FP inh	GDH-TPI inh	FBA Mtb inh	Rv3671c protease	Mtb bLac sens	RecA intein inh
CCN(CC)C(=O)c1cccc(-c2csc(C(O)c3ccc(F)c(OC)c3)n2)c1 (stereo unspecified)	nt	5	2	nt	nt	nt
C=CCNC(=O)c1c(N)n(-c2cccc(S(N)(=O)=O)c2)c2nc3ccccc3nc12	-1	17	116*	-10	13	i
COc1cccc(/C=N/n2c(N)c(S(=O)(=O)c3cccs3)c3nc4ccccc4nc32)c1OC	-1	10	1	-1	-3	-2
C=C(C)c1cccc(C(C)(C)NC(=O)N2CCCCC2CC)c1 (stereo unspecified)	0	5	180*	1	1	3
Cc1cc2c(cc1C)N(C(=O)CSc1nncn1C)C(C)(C)c1ssc(=S)c1-2	0	2	-6	-3	7	22
CNc1oc(-c2cccs2)nc1C#N	-3	23	+	0	-14	-2
CCOC(=O)c1nnn(-c2nonc2-n2cccc2)c1CN1CCC(C)CC1	-1	8	1	-4	-3	10
O=C(/C=C/c1ccc2c(c1)OCO2)Nc1nc(-c2ccc(F)cc2F)cs1	1	nt	nt	-32	-6	-4
Cc1cccn2c(=O)c(/C=C(\C#N)C(=O)NCc3ccco3)c(N3CCOCC3)nc12	4	9	14	4	-3	-1
COc1ccc(-c2c(-c3cc(OC)cc(OC)c3)n(C)c3ccc(-c4ccc5[nH]ccc5c4)cc23)cc1	3	21	134*	4	17	nt
O=C(c1nnsc1S(=O)c1ccc(Cl)cc1)N1CCOCC1 (stereo unspecified)	nt	9	0	nt	nt	26
Cc1cccc(CNC(=O)c2ccccc2NC(=O)C2=CSCCO2)c1	4	11	-1	-15	0	-9
O=C(/C=C/c1ccc([N+](=O)[O-])cc1)Nc1cccc(S(=O)(=O)NC2=NCCCCC2)c1	-2	41*	3	2	4	nt
O=C(Nc1nc2ccccc2n1CCOc1ccccc1)c1ccco1	-1	34*	3	2	94	1
Cc1nc2sccn2c(=O)c1S(=O)(=O)NCC1CCN(Cc2ccccc2Cl)CC1	2	8	4	-5	-2	3
Fc1ccc(-c2ccc(/C=N/n3cnnc3)o2)cc1	3	41*	4	5	12	3
Cc1c(NC(=O)CSc2ccc3ccccc3n2)c(=O)n(-c2ccccc2)n1C	1	7	-3	-7	15	nt
COc1cccc2[nH]c3ccccc3c(=O)c12	0	1	135*	-1	0	i
Cc1ccc(-c2[nH]nc3c2C(c2ccoc2)C(C#N)=C(N)O3)cc1C (stereo unspecified)	0	-1	-2	-5	7	92*
Fc1ccc(-c2ccc(/C=N\n3cnnc3)o2)cc1Cl	3	42*	4	2	4	3
CCOC(=O)CC1C(=O)NCCN1C(=O)c1cc2c(=O)n3cccc(C)c3nc2s1 (stereo unspecified)	0	12	162*	5	-10	-40

Compound activity deposited in PubChem by several laboratories.
